Consider eight compounds from PubChem BioAssay (NCI).

Among the test systems are HT29 colon; SNB-75 CNS; SNB-19 CNS; U251 CNS; SK-MEL-5 melanoma; UACC-62 melanoma; LOX IMVI melanoma; SK-MEL-28 melanoma; SK-MEL-2 melanoma; EKVX NSCLC; SN12C renal; UO-31 renal; TK-10 renal; ACHN renal; CAKI-1 renal; A498 renal; CCRF-CEM leukemia; MOLT-4 leukemia; SR leukemia.
Common to all, as to experiment: NCI-60 one-dose screen, 48 h (100 = growth as untreated, 0 = no growth, -100 = all killed)
Common to all, as to conditions: 10 µM unless noted

Molecules are shown by their SMILES. This is part of a sample that, as a whole, favours compounds with a hit. Of some 83,000 tested, about 20% had one in any assay.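 How to read the values: 0–100, growth inhibition (40 = 60% inhibited); 0, no net growth; -100 to 0, cell death (-40 = 40% of starting cells died; -100 = all dead).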 A number with no mark means an inactive call. Active and inactive are the calls of the source. The calls were made as follows: active = growth percent below 10; inactive = the rest.

On to `Cc1cc(NC(=O)Nc2cccc3ccccc23)no1`, for which the growth in the assay on HT29 colon is 108%; with SNB-75 CNS, 91.4%; in the assay on SNB-19 CNS, 105%; in the assay on U251 CNS it was 93.6%; in the assay with SK-MEL-5 melanoma, 99%; in the assay with UACC-62 melanoma it was 90.6%. Also, the growth in the assay on LOX IMVI melanoma was 95.9%; with SK-MEL-28 melanoma, 116%; in the assay with SK-MEL-2 melanoma, 101%; in the assay on EKVX NSCLC it was 102%; in the assay on SN12C renal it was 109%; in the assay with UO-31 renal, 89%. Also, the growth is 146% in the assay on TK-10 renal; 98.4% in the assay on ACHN renal; 104% in the assay on CAKI-1 renal; 126% in the assay with A498 renal; 107% in the assay with CCRF-CEM leukemia; 106% in the assay with MOLT-4 leukemia. The growth in the assay on SR leukemia is 81.2%.
With `NC(=O)c1ccccc1NC(=O)c1ccccc1Cl`, the growth with HT29 colon was 118%; with SNB-75 CNS it was 92.8%; with SNB-19 CNS it was 98.4%; in the assay on U251 CNS, 106%; in the assay with SK-MEL-5 melanoma, 106%; in the assay on UACC-62 melanoma, 97.4%. Moreover, the growth in the assay on LOX IMVI melanoma was 106%; with SK-MEL-28 melanoma, 112%; in the assay on SK-MEL-2 melanoma, 129%; in the assay with EKVX NSCLC, 103%; with SN12C renal it was 101%; in the assay on UO-31 renal it was 82.8%. The growth in the assay on TK-10 renal is 141%; in the assay with ACHN renal, 104%; in the assay with CAKI-1 renal, 98.3%; in the assay with A498 renal, 98.3%; in the assay on CCRF-CEM leukemia, 97.3%; in the assay with MOLT-4 leukemia, 63.7%. Besides, the growth in the assay with SR leukemia is -9.77% (active).
In the case of `O=C(Oc1ccc[nH]c1=O)c1cccc(Cl)c1`, the growth in the assay on HT29 colon was 97.4%; with SNB-75 CNS it was 53.2%; in the assay with SNB-19 CNS it was 85.8%; in the assay with U251 CNS, 92.7%; in the assay with SK-MEL-5 melanoma, 99.8%; in the assay with UACC-62 melanoma, 95.3%. Besides, the growth is 90.8% in the assay with LOX IMVI melanoma; 127% with SK-MEL-28 melanoma; 108% with SK-MEL-2 melanoma; 104% with EKVX NSCLC; 108% with SN12C renal; 96.2% in the assay with UO-31 renal. The growth in the assay with TK-10 renal is 107%; in the assay with ACHN renal it was 96%; in the assay with CAKI-1 renal it was 101%; in the assay on A498 renal it was 127%; in the assay with CCRF-CEM leukemia, 123%; in the assay on MOLT-4 leukemia it was 115%. Further, the growth in the assay with SR leukemia was 99.2%.
Take `CCCCSc1cc(C)nc(N)n1`: the growth with HT29 colon is 103%; in the assay with SNB-75 CNS, 81%; with SNB-19 CNS, 99.4%; in the assay on U251 CNS, 93.8%; in the assay with SK-MEL-5 melanoma it was 101%; in the assay with UACC-62 melanoma, 93.9%. Besides, the growth in the assay on LOX IMVI melanoma is 92%; in the assay with SK-MEL-28 melanoma, 113%; in the assay with SK-MEL-2 melanoma, 93.4%; in the assay on EKVX NSCLC, 97.2%; in the assay on SN12C renal, 92.1%; in the assay on UO-31 renal it was 45.5%. For the same compound, the growth in the assay with TK-10 renal was 93.8%; with ACHN renal it was 96.9%; in the assay on CAKI-1 renal, 97.6%; in the assay on A498 renal it was 92.8%; in the assay with CCRF-CEM leukemia it was 91.7%; with MOLT-4 leukemia it was 102%. In the assay with SR leukemia, the growth is 98%.
On to `Oc1[nH]c2ccc(Cl)cc2c1/C=c1/ccc2c(c1)N=C(c1ccc(C(F)(F)F)cc1)N=2`, for which the growth was 42.2% with HT29 colon; 15.8% with SNB-75 CNS; 77% in the assay with SNB-19 CNS; 49.8% with U251 CNS; 63.4% in the assay with SK-MEL-5 melanoma; 61.6% in the assay on UACC-62 melanoma. The growth with LOX IMVI melanoma was 34.2%; in the assay with SK-MEL-28 melanoma, 45.8%; with SK-MEL-2 melanoma it was 63.3%; in the assay on EKVX NSCLC it was 87.4%; in the assay with SN12C renal it was 88.3%; in the assay on UO-31 renal, 62.2%. The growth is 88.4% in the assay with TK-10 renal; 57% in the assay with ACHN renal; 54.3% with CAKI-1 renal; 95.4% in the assay with A498 renal; 15.5% in the assay with CCRF-CEM leukemia; 21.3% in the assay on MOLT-4 leukemia. Besides, the growth in the assay on SR leukemia was 25.9%.
For `N#Cc1ccc(NC(=O)Nc2ccc(Oc3ccc(NC(=O)Nc4ccc(C#N)cc4)cc3)cc2)cc1`, the growth in the assay with HT29 colon is 37.4%; in the assay on SNB-75 CNS, 70.1%; in the assay on SNB-19 CNS, 30.7%; in the assay on U251 CNS it was 27.7%; in the assay with SK-MEL-5 melanoma it was 31.2%; in the assay on UACC-62 melanoma it was 11.2%. The growth is 35.4% in the assay on LOX IMVI melanoma; 51% with SK-MEL-28 melanoma; -19.6% (active) with SK-MEL-2 melanoma; 34.1% with EKVX NSCLC; 39% in the assay on SN12C renal; -25.7% (active) in the assay with UO-31 renal. Moreover, the growth was 37.9% in the assay with TK-10 renal; 23.1% in the assay on ACHN renal; 33% with CAKI-1 renal; 41.1% with A498 renal; -13.7% (active) in the assay with CCRF-CEM leukemia; -58% (active) with MOLT-4 leukemia. Also, in the assay on SR leukemia, the growth was 3.43% (active).
In the case of `O=C(Nc1ccc(Oc2ccc(NC(=O)Nc3ccc([N+](=O)[O-])cc3)cc2)cc1)Nc1ccc([N+](=O)[O-])cc1`, the growth in the assay with HT29 colon was 8.5% (active); in the assay on SNB-75 CNS it was 42.6%; with SNB-19 CNS, 29.7%; in the assay with U251 CNS, 17.6%; in the assay with SK-MEL-5 melanoma, -76.1% (active); with UACC-62 melanoma it was 15.6%. Also, the growth in the assay on LOX IMVI melanoma is 12.4%; in the assay with SK-MEL-28 melanoma it was 24.8%; with SK-MEL-2 melanoma, -27.5% (active); in the assay with EKVX NSCLC, 17.1%; in the assay with SN12C renal, 12.1%; in the assay on UO-31 renal, -4.36% (active). Further, the growth in the assay with TK-10 renal is 15.1%; in the assay on ACHN renal it was 10.2%; with CAKI-1 renal, 13.9%; in the assay on A498 renal it was 13%; with CCRF-CEM leukemia it was -32% (active); with MOLT-4 leukemia it was -26.4% (active). The growth with SR leukemia is -3.7% (active).
With `O=C1CC(C(F)(F)F)=NN1C(=O)c1nn(-c2ccc(Cl)cc2)cc1O`, the growth in the assay with HT29 colon was 110%; with SNB-75 CNS it was 74.6%; with SNB-19 CNS, 87.7%; in the assay on U251 CNS it was 64.9%; in the assay with SK-MEL-5 melanoma it was 88.4%; with UACC-62 melanoma, 96.4%. Moreover, the growth with LOX IMVI melanoma was 62.6%; in the assay with SK-MEL-28 melanoma, 115%; in the assay with SK-MEL-2 melanoma it was 96.9%; with EKVX NSCLC, 79.5%; in the assay on SN12C renal, 80.3%; with UO-31 renal, 67.3%. For the same compound, the growth in the assay with TK-10 renal was 122%; with ACHN renal, 79.3%; in the assay on CAKI-1 renal, 52.8%; in the assay on A498 renal, 77.8%; with CCRF-CEM leukemia, 53.1%; in the assay with MOLT-4 leukemia, 80.4%. Further, in the assay on SR leukemia, the growth is -0.46% (active).
